Only some compounds are listed: those with a hit (about 3.5% of all), similar ones and a draw of the others.
Rv3671c protease – inhibitors of M. tuberculosis serine protease Rv3671c; 0.048% of 320,000 active; inhibition, % at 5.96 µM; AID 2606; in the data active = inhibition above about 38%;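 also: extracellular domain of Rv3671c used as enzyme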
Target sequence (P9WHR9 whole entry, looked up, the tested form may be a part): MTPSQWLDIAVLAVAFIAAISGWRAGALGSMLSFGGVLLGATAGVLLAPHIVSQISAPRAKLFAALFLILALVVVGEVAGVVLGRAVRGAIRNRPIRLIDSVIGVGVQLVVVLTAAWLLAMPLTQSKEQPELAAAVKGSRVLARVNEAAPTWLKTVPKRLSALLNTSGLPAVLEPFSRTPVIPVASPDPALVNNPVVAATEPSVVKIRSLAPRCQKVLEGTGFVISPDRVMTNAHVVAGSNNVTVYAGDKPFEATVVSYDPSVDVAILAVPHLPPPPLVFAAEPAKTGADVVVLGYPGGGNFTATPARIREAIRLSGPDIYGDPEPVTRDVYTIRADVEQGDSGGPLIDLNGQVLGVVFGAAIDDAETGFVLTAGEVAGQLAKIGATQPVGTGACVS
Mtb hypoxia inh – inhibitors of hypoxia-regulated fluorescent reporter in Mycobacterium tuberculosis. M. tuberculosis hypoxia-regulated fluorescent reporter, fluorescence. AID 1159583. 0.1% of 300,000 active. fluorescence inhibition, % (concentration not given with the values); in the data active = fluorescence inhibition mostly above about 23%, no sharp cut-off; inactive = mostly below about 17%
Mtb UGM inh – Mtb UDP-galactopyranose mutase inhibition; P9WIQ1; purified UGM, fluorescence polarization probe displacement; inhibition, % at 10 µM; 0.06% of 320,000 active; AID 504406; in the data active = inhibition above about 10%, passing the limit was not always enough
FBA Mtb inh – Mtb fructose-bisphosphate aldolase inhibition; purified M. tuberculosis FBA, fluorescence read-out; inhibition, % at 1 µM; 2.3% of 360,000 active
FadD28 binding – M. tuberculosis FadD28 bisubstrate binding inhibition. FadD28 bisubstrate probe binding, fluorescence polarization. inhibition, % at 12.5 µM. 0.22% of 360,000 active; in the data active = inhibition above about 8.5%, passing the limit was not always enough
GDH-TPI counter-1 – GDH-TPI coupled enzyme inhibition counter-screen; AID 588335; inhibition, % at 4.8 µM; 1.2% of 360,000 active; GDH-TPI coupled enzyme counterscreen, NADH absorbance; in the data active = inhibition above about 30%
Mtb FBA confirm – Mtb FBA inhibition, confirmed. shares compounds with FBA Mtb inh. purified M. tuberculosis FBA, fluorescence read-out. inhibition, % at 1 µM. 78% of 5,600 active. AID 651616
GDH-TPI counter-2 – counter-screen for M. tuberculosis FBA inhibitors: GDH-TPI coupled enzyme inhibition; GDH-TPI coupled enzyme counterscreen, fluorescence; AID 652141; inhibition, % at 1 µM; shares compounds with FBA Mtb inh; 81% of 5,600 active; in the data active = inhibition above about 10%
Hits are given with their value; . = inactive; ? = inconclusive; / = no result given; + = active, no number. Rule as the data show it, unless noted: active = inhibition above about 27%; inactive = the rest.

SMILES	Rv3671c protease	Mtb hypoxia inh	Mtb UGM inh	FBA Mtb inh	FadD28 binding	GDH-TPI counter-1	Mtb FBA confirm	GDH-TPI counter-2
CC(/C=C/c1ccccc1)=NNc1nc2c(c(=O)[nH]c(=O)n2C)n1CCO	/	.	/	/	/	/	/	/
COc1cc2oc3ccc(C#Cc4ccccn4)cc3c(=O)c2cc1OC	.	.	.	67.4	.	.	.	.
CCOC(=O)c1cc2c(=O)n3ccccc3nc2n(CC2CCCO2)c1=NC(C)=O (configuration not stated)	.	.	.	/	.	.	/	/
Cn1c(N)nc2nc(CCc3ccccc3)c(=O)[nH]c2c1=O	.	.	.	60	.	.	.	.
O=C(/C=C/c1ccccc1)c1ccccc1	.	/	.	.	.	.	/	/
Cc1ccnn1-c1ccc(C(=O)NCc2ccccc2CN2CCOCC2)cc1	.	.	.	58.2	.	.	+	+
CCOc1c2ccc(C(=O)N[C@H](C)C3CCCCC3)cc2nn1CCOC	.	/	.	106	.	.	78	68
COc1ccc2nc(Cl)c(C=NNc3ccccn3)cc2c1	/	.	/	/	/	/	/	/
C=CCNC(=O)c1ccc2nc(-c3ccccc3)c(-c3ccccc3)nc2c1	.	.	.	32	.	.	+	175
O=C(CC1CC=CCCCC(=O)OC(c2ccccc2)CNC1=O)NCCO (configuration not stated)	/	.	/	/	/	/	/	/
CCOc1ccc(-c2nnc(-c3ccco3)o2)cc1OCC	.	.	.	74.2	.	.	130.1	119.4
O=C(N/N=C/c1ccc(O)c(O)c1)c1ccc(-n2cnnn2)cc1	.	/	.	52.1	.	.	51.8	52.4
CN(C)c1nc(-c2ccccc2)cc(C(F)(F)F)c1C#N	.	.	.	.	.	.	/	/
CSc1ccc(C=NN2CCN(Cc3ccc(C)cc3C)CC2)cc1	/	.	/	/	/	/	/	/
c1csc(Cn2c(-c3cccs3)nc3ccccc32)c1	.	.	.	63	.	34	.	28
CCOC(=O)CNC(=O)c1cc2c(=O)[nH]c3ccc(C)cc3c2s1	.	.	.	32	/	.	118	97
CN1CCN(S(=O)(=O)c2ccc(N3CCN(C(c4ccccc4)c4ccccc4)CC3)nc2)CC1	.	.	.	81	.	.	+	173
COc1ccc(C2CC(c3ccccc3)=NN2c2ccc(Cl)c(C(=O)O)c2)cc1 (configuration not stated)	.	.	.	85.9	.	.	+	+
Cc1ccc(C)c(N)c1	.	.	.	.	.	.	/	/
CCOC(=O)c1ccc(C(=O)OCC)c(NC(=S)Nc2ccc([N+](=O)[O-])cc2OC)c1	.	.	.	31.5	.	.	.	.
Cn1c(C(=O)N2CCC3(CC2)OCCO3)cc2c(=O)n(C)c3ccccc3c21	.	.	.	.	.	.	/	/
COC(=O)C1=C(C)N(CC2CC2)C(=NCCN2CCOCC2)NC1c1ccccc1 (configuration not stated)	/	.	/	/	/	/	/	/
O=C(NC(Cc1ccccc1)C(=O)O)C(=Cc1ccccc1)NC(=O)c1cccc(Br)c1 (configuration not stated)	/	.	/	/	/	/	/	/
CC1=CC(=NOS(=O)(=O)c2ccccc2)C(C)=CC1=O	/	.	/	/	/	/	/	/
COc1ccc2oc(C(=O)OCC(=O)N(CCC#N)c3ccccc3)c(C)c2c1	.	.	.	39	.	.	.	.
SMILES	Rv3671c protease	Mtb hypoxia inh	Mtb UGM inh	FBA Mtb inh	FadD28 binding	GDH-TPI counter-1	Mtb FBA confirm	GDH-TPI counter-2
CC(=NNC(=S)Nc1cccc(C)c1)c1ccco1	/	.	/	/	/	/	/	/
O=c1[nH]c(NCCO)nc2c1C1(CCCCC1)Cc1ccccc1-2	.	/	.	97.7	.	.	.	.
O=C(C1CCN(c2ccc(N3CCOCC3)nn2)CC1)N1CCN(c2ccc(F)cc2)CC1	.	.	.	34	.	.	39	32
CCn1c(SC(=O)NC2CCCCC2)nnc1-c1cccs1	.	.	.	45.5	.	.	.	.
CCCc1c(C(=O)NN=C/C(C)=C/c2ccccc2)nnn1-c1nonc1N	/	.	/	/	/	/	/	/
CC(Cl)=CCC1(CN2CCCC2=O)C(=O)NC(=O)NC1=O	/	.	/	/	/	/	/	/
CN(C)c1ccc(CNC(=O)C2(C)Cc3c(-c4ccc5c(c4)OCO5)ccnc3O2)cc1 (configuration not stated)	/	/	/	.	.	.	/	/
Cc1c(C)c2ccc(OCC(=O)Nc3cccnc3)c(C)c2oc1=O	.	.	.	60.4	.	.	.	.
COc1cccc(-c2nc3ccc(C(=O)NC(C)Cc4cccnc4)cc3o2)c1 (configuration not stated)	.	.	.	43	?	.	65	32
CN(C)CCNC(=O)c1cccc(-c2cnc3c(NC=O)cc(-c4cc(F)c(F)c(F)c4)cn23)c1	/	/	/	.	.	.	/	/
COCCNc1oc(-c2ccccc2Cl)nc1C#N	.	.	.	.	.	.	/	/
CCN(CC)C(=O)c1c(-c2ccccc2)oc2ccc(OC)cc12	.	.	.	.	.	.	/	/
O=C(NN=Cc1ccc2c(c1)OCO2)C(=O)Nc1ccccc1	/	.	/	/	/	/	/	/
COc1cc(C=Nn2nnnc2N)ccc1OCC(N)=O	/	.	/	/	/	/	/	/
O=C(NN=Cc1cc([N+](=O)[O-])ccc1O)c1cccc(NC(=O)c2cccc(Cl)c2)c1	/	.	/	/	/	/	/	/
Cc1ccc(-c2ccc(C=NNC(=O)Cc3nnc(N)s3)o2)cc1Cl	/	.	/	/	/	/	/	/
C=CCn1c(-c2cc3c(s2)CCC(CC)C3)n[nH]c1=S (configuration not stated)	.	.	.	84.2	.	.	170.1	136.7
CCc1ccc(C=C2SC(=S)N(CC(=O)Nc3nc4ccccc4s3)C2=O)cc1	/	.	/	/	/	/	/	/
COc1cccc2c(=O)c(SC(F)(F)C(F)C(F)(F)F)c(C)[nH]c12 (configuration not stated)	.	.	.	34.8	.	.	113.9	99.9

Assay outcomes as filed in PubChem.
